This passage reports growth inhibition results from PubChem BioAssay (NCI).

A short description of assay [1]: NCI Yeast Anticancer Drug Screen. Data for the rad50 strain (AID 155).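 Also: 0% = growth of vehicle-only cultures of the same strain.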 The following applies: S. cerevisiae rad50 strain growth inhibition; at 50.0 µM; stronger effect = higher value. The method in brief: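 Compounds were tested on a yeast strain with an engineered DNA damage repair alteration; the reported value is growth inhibition normalised to vehicle treatment.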
Assay [2] is described as follows: NCI Yeast Anticancer Drug Screen. Data for the mec2-1 strain (AID 157). The following applies: S. cerevisiae mec2-1 strain, at 50.0 µM, stronger effect = higher value. The method, boiled down: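 Mutant yeast (mec2-1) grown with compound; growth inhibition relative to vehicle control reported.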
Assay [3] is described as follows: NCI Yeast Anticancer Drug Screen. Data for the sgs1 mgt1 strain (AID 161).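 Also: 0% = growth of cultures given vehicle only.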 The following applies: S. cerevisiae sgs1 mgt1 strain, at 50.0 µM, stronger effect = higher value. The method in brief: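 Compounds are added to genetically altered yeast, and growth is compared with cultures given vehicle alone to give percent inhibition.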
Assay [4] can be described thus: NCI Yeast Anticancer Drug Screen. Data for the cln2 rad14 strain (AID 165).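 Also: 0% = growth equal to vehicle treated cultures.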 The following applies: S. cerevisiae cln2 rad14 strain, at 50.0 µM, stronger effect = higher value. The method in brief:
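Readout is yeast growth inhibition versus vehicle-treated controls, using a strain with cln2 and rad14 alterations exposed to compound.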

Assay [5] can be described thus: NCI Yeast Anticancer Drug Screen. Data for the bub3 strain (AID 167). The following applies: S. cerevisiae bub3 mutant strain, at 50.0 µM, stronger effect = higher value. The method, boiled down:
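Growth of a checkpoint-deficient yeast mutant is measured after compound exposure. Values represent inhibition relative to vehicle.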

Assay [6] is described as follows: NCI Yeast Anticancer Drug Screen. Data for the mlh1 rad18 strain (AID 175). The following applies: S. cerevisiae mlh1 rad18 strain growth inhibition; at 50.0 µM; stronger effect = higher value. The method in brief: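 Genetically defined yeast (DNA repair-deficient) exposed to compounds; growth inhibition determined relative to vehicle.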

Molecules are shown by their SMILES. About 79,000 compounds went through this panel and 15% of them were active in at least one assay; those are over-represented in the sample as a whole. A number with no mark means an inactive call. The source made the active and inactive calls. Rule as the data show it: active = growth inhibition above about 70%; inactive = the rest.

For `CCCNCC(O)CNc1ccc(Cl)cc1` (stereo not given), the growth inhibition in assay [1] was 3.1%; in assay [2], -7.15%; in assay [3] it was 2.05%; in assay [4] it was -9.4%; in assay [5], -4.3%; in assay [6] it was 5.65%.

Consider `Cn1ncc2c(=O)[nH]c(NN)nc21`, for which the growth inhibition in assay [1] is -8.35%; in assay [2], -4.45%; in assay [3], -4.8%; in assay [4], -17.8%; in assay [5] it was -0.95%; in assay [6], -1.95%.

In the case of `N#CC1(N=Cc2ccc3c(c2)OCO3)c2ccccc2-c2ccccc21`, the growth inhibition in assay [1] is 15.2%; in assay [2] it was 6.85%; in assay [3] it was 5.8%; in assay [4], -9.35%; in assay [5] it was 8.55%; in assay [6], 4.95%.

`C=Cn1c([N+](=O)[O-])cnc1/C=C/c1ccc(C(=O)OCCN2CCOCC2)cc1`: the growth inhibition in assay [1] was 68.8%; in assay [2] it was 16.4%; in assay [3] it was 78.3% (active); in assay [4], 34.9%; in assay [5], -10.2%; in assay [6], 53%.

Consider `O=C1OC(c2ccc(O)c(O)c2)(c2ccc(O)c(O)c2)c2ccccc21`, for which the growth inhibition in assay [1] was -27.9%; in assay [2], -24.2%; in assay [3], -27.1%; in assay [4] it was 5.8%; in assay [5] it was -21.7%; in assay [6], -32.6%.

`CC1=C(C(=O)N(C)c2ccc(Cl)c(C(=O)OC(C)C)c2)SCCO1`: the growth inhibition in assay [1] was -19.6%; in assay [2], -50.8%; in assay [3], -12.1%; in assay [4], -6%; in assay [5] it was -11.8%; in assay [6] it was -28.1%.

On to `O=[N+]([O-])c1ccc(/C=C/c2cc(-c3ccccc3)nc3ccc4ccccc4c23)cc1`, for which the growth inhibition in assay [1] was -11.1%; in assay [2] it was 5.1%; in assay [3] it was 9.9%; in assay [4], 3.2%; in assay [5] it was -11.9%; in assay [6], 4.5%.

Consider `CC1(C)N=C(N)N=C(N)N1c1cccc(OCCCOc2ccc([N+](=O)[O-])cc2)c1`, for which the growth inhibition in assay [1] was -31.9%; in assay [2], -23.6%; in assay [3], -17.1%; in assay [4] it was -44.9%; in assay [5], -7.8%; in assay [6], -26.4%.

Regarding `O=C(Nc1ccccc1)C(c1ccccc1)N(Nc1ccccc1Cl)c1ccccc1Cl` (stereo not given), the growth inhibition in assay [1] was 28.8%; in assay [2], 10.8%; in assay [3], 17.1%; in assay [4], 7.05%; in assay [5], -5%; in assay [6], 25%.

For the molecule `COc1c(Cl)c(Cl)c([N+](=O)[O-])c(Cl)c1Cl`, the growth inhibition in assay [1] was 40.4%; in assay [2], 30.1%; in assay [3], 35.5%; in assay [4], 7.65%; in assay [5], 37.9%; in assay [6], 33.2%.

On to `Cc1nc(-c2cc([N+](=O)[O-])cc([N+](=O)[O-])c2)oc1-c1ccccc1`, for which the growth inhibition is -15.2% in assay [1]; -1.95% in assay [2]; -7.35% in assay [3]; 13% in assay [4]; -3.25% in assay [5]; -3.4% in assay [6].

As for `CC(Cl)CNC(=O)Nc1cccc2c1CCCC2` (stereo not given), the growth inhibition is 3.45% in assay [1]; 10.2% in assay [2]; -1.9% in assay [3]; -48.6% in assay [4]; -22.2% in assay [5]; -1.4% in assay [6].

With `O=P(CCCCCCCCCCP(=O)(c1ccccc1)c1ccccc1)(c1ccccc1)c1ccccc1`, the growth inhibition in assay [1] was -11%; in assay [2], 2.6%; in assay [3] it was 23.5%; in assay [4], 9.55%; in assay [5] it was 2.3%; in assay [6] it was 29.5%.

In the case of `OCc1c(CO)c(-c2ccc(Cl)c(Cl)c2)n2c1CCC2`, the growth inhibition in assay [1] is 13.4%; in assay [2] it was 2.4%; in assay [3] it was 8.1%; in assay [4] it was 14.9%; in assay [5], -0.2%; in assay [6], 51%.

`O=C(N/N=C\c1ccc2c(c1)OCO2)c1ccc2c(c1)OCO2`: the growth inhibition in assay [1] was 0.7%; in assay [2] it was 0.05%; in assay [3], 1.85%; in assay [4], -15.2%; in assay [5], 5.05%; in assay [6], 0.55%.

For `Cc1csc(C)[n+]1CC(=O)c1ccccc1`, the growth inhibition in assay [1] is -10%; in assay [2], -5.45%; in assay [3], -8.4%; in assay [4], -20.2%; in assay [5] it was -6.1%; in assay [6] it was -29.1%.

Regarding `N#CCCP(=O)(O)CO`, the growth inhibition was -6.5% in assay [1]; -13.3% in assay [2]; 1.1% in assay [3]; 0.1% in assay [4]; 3.9% in assay [5]; -26.7% in assay [6].

As for `Cc1cc(NC(=O)COCC(=O)O)no1`, the growth inhibition in assay [1] was -7.15%; in assay [2], -24.9%; in assay [3], 5.65%; in assay [4], 9.45%; in assay [5], 0.6%; in assay [6], -9.15%.

For the molecule `CC(=O)Nc1ccc(/C=N/NC(=S)Nc2cccc3cccnc23)cc1`, the growth inhibition in assay [1] was -1.2%; in assay [2], 17.9%; in assay [3], -5%; in assay [4], 10.5%; in assay [5] it was 31.4%; in assay [6] it was -4.45%.

Turning to `O=C(O)C1C2CCC3C(C(=O)O)C3C21` (stereo not given), the growth inhibition in assay [1] is -2.7%; in assay [2], 18.6%; in assay [3], -4.95%; in assay [4] it was -40.2%; in assay [5], 11.7%; in assay [6], -0.8%.
